Source: PubChem
Platelet DG rel: modulates dense granule release in human platelets. human platelet-rich plasma, SFLLRN dense granule ATP release, luminescence. inhibition, %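 (compounds screened at 7.5 µM in platelet-rich plasma)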. 300,000 compounds, 0.22% hits. AID 1663;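 active = mean replicate score, as percent of positive control, at or above 50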
SENP6 block: blocks the human protease SENP6 | Q9GZR1 | Recombinant SENP6 catalytic domain, aminoluciferin luminescence | inhibition, % at 10 µM | 330,000 compounds, 1.8% hits | AID 2599;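 active = inhibition above about 50% at the single tested dose, limit read from the data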;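 also: plate controls were DMSO wells with enzyme for no effect and DMSO wells lacking enzyme for full effect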
Target sequence (Q9GZR1 628-1112 limits assumed): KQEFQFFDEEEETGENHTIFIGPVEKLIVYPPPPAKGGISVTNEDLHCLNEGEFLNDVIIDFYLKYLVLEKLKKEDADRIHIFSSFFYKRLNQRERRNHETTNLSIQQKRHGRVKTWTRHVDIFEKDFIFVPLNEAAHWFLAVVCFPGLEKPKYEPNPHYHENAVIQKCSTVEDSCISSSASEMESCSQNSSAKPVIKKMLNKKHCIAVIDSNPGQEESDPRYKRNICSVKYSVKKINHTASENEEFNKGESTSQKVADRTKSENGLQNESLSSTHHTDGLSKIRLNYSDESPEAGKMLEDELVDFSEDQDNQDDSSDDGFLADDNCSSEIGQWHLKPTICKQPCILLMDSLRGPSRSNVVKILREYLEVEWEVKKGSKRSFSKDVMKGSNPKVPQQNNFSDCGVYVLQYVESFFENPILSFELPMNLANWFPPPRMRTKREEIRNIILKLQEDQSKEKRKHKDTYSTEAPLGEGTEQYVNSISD
SENP8 block-1: SENP8 (human) protease inhibition; inhibition, % at 20 µM; 360,000 compounds, 0.64% hits; AID 602440; recombinant SENP8, Nedd8 substrate fluorescence; Q96LD8; in the data active = inhibition mostly above about 40%, no sharp cut-off; inactive = mostly below about 27%
SENP7 inh: SENP7 protease inhibition | Q9BQF6 | 330,000 compounds, 1.5% hits | inhibition, % at 5 µM | recombinant SENP7, Z-RLRGG-aminoluciferin luminescence, 40 min;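 active = inhibition above about 50% at the single test dose, limit read from the data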;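 also: plate controls were DMSO with enzyme for no effect and no enzyme buffer wells for full effect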
SENP8 block-2: blocks the human protease SENP8; Q96LD8; purified SENP8, Z-RLRGG-aminoluciferin cleavage, luminescence; AID 2540; inhibition, % at 10 µM; 330,000 compounds, 1.2% hits; in the data active = inhibition above about 50%
The depositor's hits bear a star; i = inactive; nt = not tested or not shown. Hits are enriched below; roughly 2.4% of the tested compounds scored in any of these assays.

SMILES	Platelet DG rel	SENP6 block	SENP8 block-1	SENP7 inh	SENP8 block-2
CCc1ccc(S(=O)(=O)/N=C2\C=C(NS(=O)(=O)c3ccccc3)C(=O)c3ccccc32)cc1	-7	5	70*	16	3
COc1cc(/C=C2/C(=O)N(c3ccc([N+](=O)[O-])cc3)N=C2N2CCOCC2)ccc1O	7	42	64*	21	-1
COc1ccc2c(c1)CC/C2=N\OC(=O)c1ccccc1OC	1	68*	25	67*	42
CCOC(=O)C1Nc2ccc(Br)cc2C2C=CCC12 (configuration not stated)	3	-12	59*	-2	1
COc1cccc2sc3ccc(NCCC4CCCN4C)cc3c(=O)c12 (configuration not stated)	1	-8	9	12	-21
OC(c1cc(F)cc(Cl)c1)c1ncc(-c2ccc(Cl)cc2)[nH]1 (configuration not stated)	nt	nt	6	nt	nt
NNc1nc2ccc(F)cc2s1	4	21	2	8	11
Cc1onc(-c2ccccc2Cl)c1C(=O)c1ccccc1	9	-38	3	-3	0
O=c1c2c(nc3cc(-c4cccc(F)c4)[nH]n13)CCC2	-1	60*	-270	45	44
CCOC(=O)[C@@H]1[C@H]2COc3ccc(Br)cc3[C@H]2N2C(=O)N(c3ccc(Cl)cc3)C(=O)[C@]12C	nt	-5	19	-5	12
CNC(=S)N=Nc1c(O)[nH]c2ccc(C(C)C)cc12	-8	nt	44*	nt	nt
CSc1nsc(/C=C/Nc2ccc(F)cc2)c1C#N	0	22	-140	7	7
O=c1c(N=Nc2ccc(O)cc2)c(-c2ccccc2)[nH]n1-c1ccc([N+](=O)[O-])cc1	7	3	56*	4	6
COc1cc(C(=O)NCC(=O)N/N=C(/C)c2cccs2)cc(OC)c1OC	1	9	4	3	-3
CCOC(=O)C1CCN(c2c(NCCC(C)C)c(=O)c2=O)CC1	-7	-10	40	2	-7
Cc1nc(NCCOc2ccccc2)sc1C(=O)Nc1ccccc1	-3	76*	3	84*	63*
O=C1/C(=C/c2ccc([N+](=O)[O-])cc2)C=C(c2ccccc2)N1c1ccccc1	-1	2	2	2	0
CCc1ccc(/C=C/C(=O)c2ccc(N3CCOCC3)cc2)cc1	-3	-11	-20	-1	-15
O=C(O)c1cccc(NC2=C(n3nnc4ccccc43)C(=O)c3ccccc3C2=O)c1	-2	-8	69*	24	38
Cc1cc(C)c(NS(=O)(=O)c2ccccc2)c(C)c1	nt	nt	16	nt	nt
CC1(C)OC(c2ccccc2)=C/C(=C/C=C2C(=O)c3ccccc3C2=O)O1	17	-15	59*	3	8
Cc1ccc(-n2cnc3c(=O)[nH]cnc32)cc1	nt	nt	7	nt	nt
Cc1ccccc1OCC(=O)NCCNC(=O)c1ccccn1	-12	-12	11	7	-18
O=C(c1ccc(Cl)cc1)C1CCCN(Cc2ccc(Oc3ncccn3)cc2)C1 (configuration not stated)	52*	0	22	11	-1
COc1ccc(N=Nc2cc(OC)c(N)cc2OC)cc1	nt	nt	42*	nt	nt
SMILES	Platelet DG rel	SENP6 block	SENP8 block-1	SENP7 inh	SENP8 block-2
OC(Cc1cccnc1)c1ccccc1 (configuration not stated)	nt	nt	2	nt	nt
CC(=O)Nc1ccc(S(=O)(=O)Nc2nc3ccccc3nc2Nc2cccc(S(N)(=O)=O)c2)cc1	1	0	-422	2	2
O=C(NNC(=O)c1ccc(-c2ccccc2)cc1)Nc1ccccc1F	-8	2	3	6	2
CCOC(=O)c1cnc2c(-c3cccc(Br)c3)cnn2c1C	-8	15	14	55*	1
COc1cc(/C=C2/C(=O)NN(c3cccc(C)c3)C2=O)cc([N+](=O)[O-])c1O	2	14	48*	5	2
CC(=O)NS(=O)(=O)c1ccc(NC(=O)COc2ccc(C(=O)c3ccccc3)cc2)cc1	18	-23	12	-1	-8
O=c1c2c([nH]c3ccccc13)CCCCCC2	-3	0	-14	10	3
O=C1C=C(N2CCCCC2)c2ccccc2C1=O	3	93*	-432	55*	83*
Cn1c(=O)c(C(=O)Nc2ccccn2)c(O)c2ccccc21	11	-5	-188	75*	36
Cc1ccc(NC(=O)c2oc3ccccc3c2COC(C)C)cc1S(=O)(=O)N1CCOCC1	nt	0	-9	-15	-10
Cc1sc(NC(=O)C2C3CCC(O3)C2C(=O)O)nc1-c1ccc(CC(C)C)cc1 (configuration not stated)	3	56*	12	14	4
COc1ccc2c(c1)NC(=O)CC(c1ccccc1)=N2	2	-15	9	-11	-16
C=CCn1c(O)c(N=NC(=S)Nc2cccc(C)c2)c2ccccc21	5	10	42*	-3	-3
Cc1cc(/C=N/Nc2nc(N)ncc2[N+](=O)[O-])c(C)n1-c1ccccc1F	28	102*	nt	95*	95*
COC(=O)c1c(NC(=O)/C=C/c2ccc3c(c2)OCO3)sc(C)c1C	-5	-9	-193	5	-1
O=C1c2ccccc2-c2onc3ccc(NCc4ccco4)c1c23	6	64*	100*	-5	24
O=C(CSc1nnc(SCc2ccccc2Cl)s1)N/N=C/c1ccc(C(=O)O)cc1	-1	93*	19	31	83*
O=C1/C(=N\S(=O)(=O)c2cccs2)C([n+]2ccccc2)=C([O-])c2ccccc21	0	69*	105*	41	39
CCc1ccccc1NC(=O)CN1C(=O)c2ccccc2S1(=O)=O	-4	-20	0	-6	-7
CC(C)Oc1ccc(CNC(=O)c2ccc3c(c2)N(C)CCS3)cc1	57*	4	-440	-10	2
O=C(Nc1nc2cc3c(cc2s1)OCCO3)c1ccc([N+](=O)[O-])o1	11	87*	-22	88*	74*
CCS(=O)(=O)C1=NN2C(=N)/C(=C\c3ccc(OC(=O)c4ccco4)c(OC)c3)C(=O)N=C2S1	-2	4	-30	-1	53*
O=C1C[C@@H]2c3c(cccc3CN1Cc1ccc(Br)cc1)C[C@@H](O)[C@H]2O	nt	nt	8	nt	nt
COc1cc2c(cc1OC)-c1cc(Nc3cccc(F)c3)nc(=O)n1CC2	71*	-2	-319	2	-8
NC(=O)C1CCN(C(=O)c2ccc(Cl)c(S(=O)(=O)N3CCCCCC3)c2)CC1	nt	-13	4	10	-3
SMILES	Platelet DG rel	SENP6 block	SENP8 block-1	SENP7 inh	SENP8 block-2
Cc1occc1C(=O)Nc1ccccc1C(=O)O	10	0	2	-9	-14
COc1ccccc1CCNC(=O)c1ccc(Br)s1	1	-11	-6	0	0
Cc1ccc(C(=O)Nc2ncc([N+](=O)[O-])s2)cc1	26	nt	20	nt	nt
O=[N+]([O-])c1cc(Cl)cc(/C=N/Nc2nc3ccccc3s2)c1O	0	54*	14	-6	45
O=C(/C=C/c1ccc(Br)cc1)c1ccco1	1	-9	17	-8	-14
COc1ccc(C(=O)CCc2ccccc2)c(O)c1	10	18	1	5	5
CCCC(C(=O)NC1=NCCS1)c1ccccc1 (configuration not stated)	9	9	20	-1	7
